The whole screen tested about 31,000 sequences, of which about 1,400 (4.5%) were called active.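 How the source made its calls: active means median seed-adjusted z-score above 1 or below -1; inactive means the rest.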 The full list was thinned out, with actives kept by preference.
Assay: Novel Modifiers of Survival Motor Neuron (SMN) Protein: Gene Identification via Genome-wide siRNA Screen
Conditions: HEK293T SMN2-luciferase reporter, siRNA knockdown, 72 h; actives lie on both sides
How it was run: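 Each of three siRNAs per gene is reverse-transfected (1 pmol) into reporter HEK293T cells whose luciferase output tracks SMN protein level. After 72 h culture, ONE-Glo luminescence is control-normalized, log10-transformed and MAD-standardized; Common Seed Analysis deprioritizes seed-driven hits.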

Row | Sequence | median seed-adjusted z-score
1 | CAGUGUAAUUAGGCAACUATT against MYO3A | 0.0776 (inactive)
2 | GGACGGAAGAUUUUCGUAUTT against SR140 | 1.16 (active)
3 | CGUGUACCCGUUUGACUUUTT against SGSH | 0.383 (inactive)
4 | GACAAAUGUUUGGUCAAUUTT against A2BP1 | 1.17 (active)
5 | CUUCCUAGGUUACAAGUAATT against FAM84B | -0.431 (inactive)
6 | GUUCAUCCCUUAUUCGACATT against ZNF215 | 0.485 (inactive)
7 | GGCUCAACAUACAUCAGAATT against ZNF350 | 0.133 (inactive)
8 | GGAUCAAGACGUGAACGAUTT against CPSF6 | -2.38 (active)
9 | GACUUUCACAGUUCACCGATT against KCTD3 | 0.603 (inactive)
10 | GGCAGAUAACUGAACGAGATT against HECW2 | 0.38 (inactive)
11 | ACUCCUACAUGUACAUUCUTT against KCNE3 | -1.33 (active)
12 | CUUUCUAGCAGUCACCAUATT against CIR | -0.197 (inactive)
13 | GGCCUUACCAAUCAUCAUUTT against SLC28A2 | -0.076 (inactive)
14 | GGCAGUUAAUGGAACAAUUTT against MTMR7 | -0.207 (inactive)
15 | AAUUCAAGCUAUGAAGAUATT against ACO2 | -1.57 (active)
16 | GGCUGGAUGUCAUUGAGAATT against SRGAP3 | -0.0961 (inactive)
17 | CAGUGCAACCUGGAGAGAATT against NRBP2 | 0.093 (inactive)
18 | GCCGUGCUGAAGGCUCUAATT against KCNE3 | -1.33 (active)
19 | CAACUGAUGAGUAUCUAGATT against MRCL3 | -0.00909 (inactive)
20 | GCCUUCAAUUUUCAUACAATT against ZNF19 | 0 (inactive)
21 | GAAUUCAGAUGCGAGUAAATT against RFX6 | 0.119 (inactive)
22 | CCUGUGCUGUUAUGAAGCUTT against APC2 | 0.00354 (inactive)

Row | Sequence | median seed-adjusted z-score
23 | CAGUGUUCCUAUUAGAUGATT against LONP2 | 1.52 (active)
24 | CCACAGAGGCUAUGCUAAATT against ACE | 0.0874 (inactive)
25 | CAAGCCUGAUUUCCACCUATT against DTD1 | -1.58 (active)
26 | CUCACAACAAAUUACUUAATT against CYP2C9 | 0.246 (inactive)
27 | GCCUCUACAUCUAGUGAUATT against JMJD1C | 0.0338 (inactive)
28 | GGACUACGGAGUUCGAGAATT against MGC29506 | 0 (inactive)
29 | GAGCUGAGCUGUCGAUAUATT against SUPT6H | -2.54 (active)
30 | CCACUCUCAUUGUGACUGATT against DDX54 | 0 (inactive)
31 | GAUUUUGUGCGAUCCAUAATT against CBARA1 | -0.0426 (inactive)
32 | CCCUGACUCUUGGAUAUGATT against MEOX1 | 0.0171 (inactive)
33 | ACACCCGCGUGUCUGAUUATT against PPAP2C | -1.12 (active)
34 | CAAGUGUCUAUGUAACGAATT against FBN2 | 0.373 (inactive)
35 | GCACACUUGAGUUUGUGUATT against HES6 | 0.71 (inactive)
36 | GCAUCUCUUCUAUGCCGAATT against MATN2 | 0.275 (inactive)
37 | CCUGGAGCAUCGUAACAUUTT against F11 | -0.0319 (inactive)
38 | GGAAAUAUGCGGCUACGGATT against NADSYN1 | 0.217 (inactive)
39 | GCCCAUGUCCCAAAUCACATT against PDE4A | -0.147 (inactive)
40 | GACUGGAGAUAUCAAGGAATT against SQLE | -1.14 (active)
41 | CAGCAGAACGUGUACGAGATT against ZBTB7A | -0.344 (inactive)
42 | CACUCAGCGUGGACCAUUUTT against HCN3 | 0.301 (inactive)
43 | GCCCUGACAUUUCCCGAAATT against FOXJ2 | -0.627 (inactive)
44 | CACGGUAUAUGUUAGAGUATT against DSG3 | 0 (inactive)

Row | Sequence | median seed-adjusted z-score
45 | CCCUCUCAGUACUACGCUATT against ZMYND10 | 0.255 (inactive)
46 | GAGUUCCUCUUGGAUCUAATT against CASQ2 | 0.4 (inactive)
47 | AGACGGUGACUUACAAAAATT against ARF6 | -0.805 (inactive)
48 | CAACUAGUGCAACCAGUAATT against ZNF207 | -3.1 (active)
49 | GGCCUUACCCUAAAUCGAATT against RARB | 0.409 (inactive)
50 | GGACCCAGUAUUUCAGGAATT against SFXN4 | -0.174 (inactive)
51 | CAAGAGCACCGGUAAGGAATT against HSPA2 | -0.0343 (inactive)
52 | CAACUGUUAUCAGAACGAUTT against ARFIP2 | 0.748 (inactive)
53 | GAAUUAACUUCAUGGUGAATT against PPM1K | 0.154 (inactive)
54 | GUGUGAUGGUUGUAAACGATT against ZMYM6 | -0.355 (inactive)
55 | CGGCAGACACUGAACAUCATT against SLC6A18 | 0.148 (inactive)
56 | CGAUAGUGAGUAUAUCAGUTT against ZMYND8 | -0.065 (inactive)
57 | GGCUAUGACGGGAAGGAGATT against PTPN7 | -0.189 (inactive)
58 | GGAGGAGCCUAAGAUGUCATT against ZNF442 | 1.06 (active)
59 | CCAUCGUCAACAUACGGAATT against TRIT1 | 0.794 (inactive)
60 | GGAUAUUGCGUUUGGAACATT against TDP1 | -0.352 (inactive)
61 | AGAUCGUGGUGCAUCCAUATT against ELA1 | 0.687 (inactive)
62 | GGUUUGUGAAAGCAUAUAATT against FMNL2 | 0.293 (inactive)
63 | GUUUCAUCGUAUAUCAAUATT against HSD17B13 | -0.329 (inactive)
64 | AGAACAACCGGAUUCGAGATT against LRRC52 | 0.118 (inactive)
65 | GCAGAAGAAAGAACCCGUUTT against DYNC1I1 | -0.716 (inactive)
66 | GGAGUUAAGAAUAUUAUGATT against VAMP8 | -0.184 (inactive)

Row | Sequence | median seed-adjusted z-score
67 | GAACAGGCGUGCCAAGUCUTT against MIXL1 | -0.204 (inactive)
68 | GGACAUUCAAUUCAAACCATT against SMAD4 | 0.0746 (inactive)
69 | GAAUUUUGAUGGACAAGUUTT against RAG2 | 0.138 (inactive)
70 | CGUCAUCACCCUCAACUAUTT against NLGN3 | -0.0279 (inactive)
71 | AGUGAGAUUUGAAGAGAUUTT against ADC | -0.157 (inactive)
72 | GGCUAACUACUGAGCUGAATT against C1RL | -0.148 (inactive)
73 | GGAAGAAAUUAGCUAAAAATT against MKI67IP | 0.426 (inactive)
74 | CAAACGACCUUUGCCCAAATT against MED17 | -2.06 (active)
75 | CCCAAUGCCUGUUUAUUCATT against POLR2J3 | -5.42 (active)
76 | GCACCUCUACAGGAACUUUTT against TSC2 | 1.11 (active)
77 | CCUUCGACCUCAAGAGACATT against OVOL1 | -0.0414 (inactive)
78 | GGCUUGCUGUAAUUACCCATT against ABCB1 | -0.384 (inactive)
79 | GCAAGACCUAAGCAAACUATT against BXDC1 | 0.173 (inactive)
80 | GAUCUUCGGUGAAUCAGAATT against MRC2 | -1.34 (active)
81 | GAAAGGAUCAGUGUCGAUATT against OCRL | -0.545 (inactive)
82 | ACUUGAAUCUUAGCAUUCATT against RAD9A | -0.0564 (inactive)
83 | CCCUUGAAGGCAAAGAUCATT against OPRK1 | -1.08 (active)
84 | GGCUGCACAUAUACCUUAATT against RRN3 | 0.0382 (inactive)
85 | CACCAACUAAUGUUACAAUTT against IFNGR1 | -0.279 (inactive)
86 | GCAAGAAGAGAUUAGCAAATT against EIF2C2 | -0.183 (inactive)
87 | GGAUGUAGCUGUCAACUGUTT against HSD17B10 | -0.355 (inactive)
88 | GGUUCAUGACAGACAAGAATT against SHMT1 | 0.179 (inactive)

Row | Sequence | median seed-adjusted z-score
89 | CAACAUAUCUGCACAGGUATT against FLVCR2 | -0.336 (inactive)
90 | CCGUCAAAGUGAUCAACAATT against IKZF3 | 0.0181 (inactive)
91 | GGUCAUGCAGAUUAUGUUATT against TUFM | 1.07 (active)
92 | CCGAGAGUAUGUCGACUUATT against CBFB | -0.0379 (inactive)
93 | GGAGAUUGUUUCACGGAAATT against TBC1D23 | 0.0932 (inactive)
94 | GCAGCUAUCUCUGUACAGATT against MAPK8IP3 | 0.734 (inactive)
95 | CAUGUAAACUUGCUGUUUUTT against CKS1B | 0.00314 (inactive)
96 | GGUUCAUACAGACUCUUAUTT against PJA2 | 0 (inactive)
97 | CUCCUGUACUCUUCAGAGATT against PTOV1 | 0.115 (inactive)
98 | GCUUCUAUAUUCAUGCUAATT against DDX6 | 1.12 (active)
99 | GUCCUGAAGUCACUCCGAUTT against FUT10 | -0.629 (inactive)
100 | GAGUGGACAUUCUAAUCAATT against RDH13 | 0.208 (inactive)
101 | CCACUCUCAUCAAAUCCGATT against MLL2 | -2.11 (active)
102 | GCAGCGAGUCAGUAACUUUTT against SUPT4H1 | -1.01 (active)
103 | GUUCAAUACUUGAACACGATT against FFAR2 | 0.146 (inactive)
104 | CGAAUCUCAUGUUCAGGAATT against LPA | -0.321 (inactive)
105 | CGGAAGGACAGACAAGUAATT against SIGLEC9 | 0 (inactive)
106 | GAGAGGUACCAGACCAUGATT against POLM | -1.55 (active)
107 | CAUACUCAUUCUUGCAAUATT against PHOSPHO2 | -0.247 (inactive)
108 | GAAGCAUGAUGGACAGGAUTT against ISOC1 | 0.104 (inactive)

Source: PubChem BioAssay AID1347426 (Functional Genomics Laboratory (NCATS/FGL), 2020)
